Our source for the binding signal values is article PMC7862700, “An all-to-all approach to the identification of sequence-specific readers for epigenetic DNA modifications on cytosine”.

What all share (assay): DAPPL (digital affinity profiling via proximity ligation, sequencing); 10 mM Tris-HCl pH 7.5, 50 mM NaCl, 1 mM DTT, 4% glycerol, room temperature, 30 min; GST-TFs on glutathione beads, 16-mer random dsDNA library, 0.1% formaldehyde crosslink after washing; high values mean tight binding
Holding throughout (settings): protein: recombinant; tags: N-terminal GST; dsDNA, one strand shown

For experiment [1], the target named is T1, ELK1 (Homo sapiens, UniProt P19419 1-428).
T1 sequence: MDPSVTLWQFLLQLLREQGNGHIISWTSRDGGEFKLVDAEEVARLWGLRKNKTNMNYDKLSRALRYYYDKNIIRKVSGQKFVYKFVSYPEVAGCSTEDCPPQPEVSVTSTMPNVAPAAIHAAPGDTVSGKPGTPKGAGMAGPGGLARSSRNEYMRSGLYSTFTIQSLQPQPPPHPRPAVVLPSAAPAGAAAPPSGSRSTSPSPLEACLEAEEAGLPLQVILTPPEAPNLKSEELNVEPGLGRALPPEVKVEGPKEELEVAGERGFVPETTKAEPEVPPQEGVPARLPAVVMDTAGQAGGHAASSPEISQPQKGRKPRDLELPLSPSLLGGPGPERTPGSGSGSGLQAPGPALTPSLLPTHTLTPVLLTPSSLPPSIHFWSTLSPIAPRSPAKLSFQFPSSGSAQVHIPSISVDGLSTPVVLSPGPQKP
The procedure, abridged:
(§1)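 GST fusions of human transcription factors were expressed in yeast and captured with glutathione beads. Once given DNA barcodes and pooled alongside a tag-only sample, they were incubated for 30 min at room temperature with 200 nmole of a random double-stranded 16-mer DNA library in Tris/NaCl/DTT/glycerol buffer, then washed, crosslinked (0.1% formaldehyde), proximity-ligated, PCR-amplified and sequenced on an Illumina NextSeq500. The binding signal of each hexamer is its read frequency for a factor divided by its frequency for the tag-only sample.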

Experiment [2] addresses T2, GABPA (Homo sapiens, UniProt Q06546 1-454).
T2 sequence: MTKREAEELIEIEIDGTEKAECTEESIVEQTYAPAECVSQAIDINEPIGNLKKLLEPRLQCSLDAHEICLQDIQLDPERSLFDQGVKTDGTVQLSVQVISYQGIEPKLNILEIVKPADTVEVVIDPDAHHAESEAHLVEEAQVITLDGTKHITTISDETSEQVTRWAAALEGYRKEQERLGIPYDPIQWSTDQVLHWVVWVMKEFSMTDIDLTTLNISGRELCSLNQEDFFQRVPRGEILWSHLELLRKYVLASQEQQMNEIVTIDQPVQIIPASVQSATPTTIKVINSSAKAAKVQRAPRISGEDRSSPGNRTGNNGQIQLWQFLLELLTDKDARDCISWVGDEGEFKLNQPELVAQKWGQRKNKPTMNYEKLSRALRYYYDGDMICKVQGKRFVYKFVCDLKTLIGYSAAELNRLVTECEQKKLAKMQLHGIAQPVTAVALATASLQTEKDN
In outline: as §1

For experiment [3], the target named is T3, ERG (Homo sapiens, UniProt P11308 1-479).
T3 sequence: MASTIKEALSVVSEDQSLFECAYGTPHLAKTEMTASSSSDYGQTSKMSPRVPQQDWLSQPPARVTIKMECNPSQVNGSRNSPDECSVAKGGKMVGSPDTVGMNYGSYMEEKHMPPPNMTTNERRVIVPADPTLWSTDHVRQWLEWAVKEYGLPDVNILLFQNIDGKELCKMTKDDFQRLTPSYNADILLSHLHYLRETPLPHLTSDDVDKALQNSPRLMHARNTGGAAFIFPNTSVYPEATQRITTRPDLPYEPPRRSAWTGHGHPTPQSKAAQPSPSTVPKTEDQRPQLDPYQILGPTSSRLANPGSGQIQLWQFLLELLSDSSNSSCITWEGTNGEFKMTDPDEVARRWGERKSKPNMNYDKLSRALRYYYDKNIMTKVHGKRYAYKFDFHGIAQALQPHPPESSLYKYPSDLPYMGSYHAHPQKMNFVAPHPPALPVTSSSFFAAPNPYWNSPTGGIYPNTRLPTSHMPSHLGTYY
In outline:
as §1

The target in experiment [4] is ELF1 (Homo sapiens, UniProt P32519 1-619). The procedure, abridged: as §1
Sequence of ELF1 (P32519 whole entry): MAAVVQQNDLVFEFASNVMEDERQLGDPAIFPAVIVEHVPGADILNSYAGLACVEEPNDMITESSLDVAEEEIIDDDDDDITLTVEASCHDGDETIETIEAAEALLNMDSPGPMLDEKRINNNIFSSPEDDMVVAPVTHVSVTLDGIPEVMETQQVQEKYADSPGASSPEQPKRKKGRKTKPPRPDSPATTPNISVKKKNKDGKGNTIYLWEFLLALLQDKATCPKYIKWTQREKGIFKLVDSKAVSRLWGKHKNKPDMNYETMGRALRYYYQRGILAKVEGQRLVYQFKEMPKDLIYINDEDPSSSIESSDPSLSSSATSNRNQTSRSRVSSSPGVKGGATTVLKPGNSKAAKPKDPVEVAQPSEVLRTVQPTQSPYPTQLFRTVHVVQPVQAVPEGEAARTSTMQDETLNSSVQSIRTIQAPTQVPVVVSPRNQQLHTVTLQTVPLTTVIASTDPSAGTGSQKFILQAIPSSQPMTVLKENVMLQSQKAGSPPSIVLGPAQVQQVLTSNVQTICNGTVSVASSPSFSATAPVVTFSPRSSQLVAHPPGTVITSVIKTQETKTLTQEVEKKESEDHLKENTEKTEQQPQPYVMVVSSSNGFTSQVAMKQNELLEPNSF
The target in experiment [5] is T4, EHF (Homo sapiens, UniProt Q9NZC4 1-300).
T4 sequence: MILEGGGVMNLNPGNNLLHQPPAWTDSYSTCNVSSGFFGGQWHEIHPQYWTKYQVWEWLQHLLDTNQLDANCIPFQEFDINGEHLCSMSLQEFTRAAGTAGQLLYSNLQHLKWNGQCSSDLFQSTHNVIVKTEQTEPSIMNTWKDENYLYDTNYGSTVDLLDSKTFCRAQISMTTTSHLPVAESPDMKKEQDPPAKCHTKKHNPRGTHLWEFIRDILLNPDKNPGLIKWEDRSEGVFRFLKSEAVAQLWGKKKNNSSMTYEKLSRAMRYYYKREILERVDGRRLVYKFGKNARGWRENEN
The procedure, abridged: as §1

Experiment [6] concerns the target SPI1 (Homo sapiens, UniProt P17947 1-270). In outline:
as §1

In experiment [7] the target is SPIB (Homo sapiens, UniProt Q01892 1-262). The procedure, abridged: as §1
Sequence of SPIB (Q01892 whole entry): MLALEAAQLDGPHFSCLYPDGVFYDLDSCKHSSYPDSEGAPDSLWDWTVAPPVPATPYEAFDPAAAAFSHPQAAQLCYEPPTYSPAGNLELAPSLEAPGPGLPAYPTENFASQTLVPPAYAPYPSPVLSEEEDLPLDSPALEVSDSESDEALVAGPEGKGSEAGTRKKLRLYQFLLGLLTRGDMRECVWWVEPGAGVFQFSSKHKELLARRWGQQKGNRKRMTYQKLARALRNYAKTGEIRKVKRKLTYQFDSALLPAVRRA
Experiment [8] concerns the target T5, FEV (Homo sapiens, UniProt Q99581 1-238).
T5 sequence: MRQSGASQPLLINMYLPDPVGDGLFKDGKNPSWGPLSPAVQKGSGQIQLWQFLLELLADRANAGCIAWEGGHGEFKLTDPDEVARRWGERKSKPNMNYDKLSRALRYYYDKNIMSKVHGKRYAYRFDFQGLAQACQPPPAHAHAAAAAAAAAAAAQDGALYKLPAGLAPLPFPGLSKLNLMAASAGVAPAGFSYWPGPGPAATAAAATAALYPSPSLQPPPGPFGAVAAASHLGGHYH
The procedure, abridged:
as §1

For experiment [9], the target named is ETV5 (Homo sapiens, UniProt P41161 1-510). The procedure, abridged:
as §1

The target in experiment [10] is ELF4 (Homo sapiens, UniProt Q99607 1-663). The procedure, abridged:
as §1

Sequence of ETV5 (P41161 whole entry): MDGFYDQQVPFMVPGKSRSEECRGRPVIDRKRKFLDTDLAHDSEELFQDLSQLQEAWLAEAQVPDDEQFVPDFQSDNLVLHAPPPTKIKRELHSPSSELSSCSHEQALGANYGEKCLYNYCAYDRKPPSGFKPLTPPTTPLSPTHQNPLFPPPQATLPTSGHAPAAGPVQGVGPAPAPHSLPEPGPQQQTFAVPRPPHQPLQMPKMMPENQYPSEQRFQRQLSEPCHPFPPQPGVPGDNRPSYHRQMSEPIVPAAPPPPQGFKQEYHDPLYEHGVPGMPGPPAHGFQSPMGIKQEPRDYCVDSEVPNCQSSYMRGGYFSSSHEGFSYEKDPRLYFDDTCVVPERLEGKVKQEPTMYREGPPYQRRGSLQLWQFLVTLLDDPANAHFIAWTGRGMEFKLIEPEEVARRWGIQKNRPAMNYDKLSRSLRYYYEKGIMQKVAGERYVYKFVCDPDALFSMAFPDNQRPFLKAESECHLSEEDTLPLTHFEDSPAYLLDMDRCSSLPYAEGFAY
Sequence of ELF4 (Q99607 whole entry): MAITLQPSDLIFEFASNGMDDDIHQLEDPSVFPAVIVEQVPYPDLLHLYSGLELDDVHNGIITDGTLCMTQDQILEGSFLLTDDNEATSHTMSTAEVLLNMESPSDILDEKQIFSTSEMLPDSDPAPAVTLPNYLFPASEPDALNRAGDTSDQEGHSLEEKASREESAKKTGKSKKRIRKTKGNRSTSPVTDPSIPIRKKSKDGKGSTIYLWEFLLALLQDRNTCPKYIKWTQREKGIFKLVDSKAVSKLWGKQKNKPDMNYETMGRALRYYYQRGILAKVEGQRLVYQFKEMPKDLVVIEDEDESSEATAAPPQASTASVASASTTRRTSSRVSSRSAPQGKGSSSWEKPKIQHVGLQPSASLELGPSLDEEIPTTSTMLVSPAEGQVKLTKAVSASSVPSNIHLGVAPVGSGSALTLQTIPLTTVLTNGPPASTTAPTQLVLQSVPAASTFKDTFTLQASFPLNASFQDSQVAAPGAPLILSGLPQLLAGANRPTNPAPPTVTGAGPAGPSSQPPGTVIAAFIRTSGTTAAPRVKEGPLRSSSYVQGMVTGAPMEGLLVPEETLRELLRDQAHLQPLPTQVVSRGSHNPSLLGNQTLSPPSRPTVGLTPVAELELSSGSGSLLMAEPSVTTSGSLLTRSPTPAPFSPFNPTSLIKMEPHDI

Turning to AAGATC, the binding signal in [1] is 1.07 fold enrichment (6-mer frequency, TF over GST control); in [2] it was 1.08 fold enrichment (6-mer frequency, TF over GST control); in [3] it was 1.07 fold enrichment (6-mer frequency, TF over GST control); in experiment [4] it was 1.05 fold enrichment (6-mer frequency, TF over GST control); in experiment [5], 1.04 fold enrichment (6-mer frequency, TF over GST control); in experiment [6] it was 1.04 fold enrichment (6-mer frequency, TF over GST control). Moreover, the binding signal is 1.13 fold enrichment (6-mer frequency, TF over GST control) in experiment [7]; 1.03 fold enrichment (6-mer frequency, TF over GST control) in [8]; 1.03 fold enrichment (6-mer frequency, TF over GST control) in [9]; 1.03 fold enrichment (6-mer frequency, TF over GST control) in [10].
